Screening results (PubChem)
An excerpt weighted towards active compounds, which were near 4.5% of everything screened.
DAX1 inh-1: inhibitors of human orphan nuclear receptor DAX1 (NR0B1); HEK293 Gal4-DAX1 luciferase reporter, luminescence; AID 504766; P51843; 0.99% of 340,000 active; inhibition, % at 6.75 µM;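 active means inhibition above the mean over all tested compounds plus 3 SD, cut at about 4.2% in these data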;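 further: 0% = DAX1-transfected cells with DMSO and 100% = empty-vector control cells with DMSO; inhibition shows as a rise in luminescence from relieved DAX1 repression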
Target sequence (P51843 207-470 limits assumed): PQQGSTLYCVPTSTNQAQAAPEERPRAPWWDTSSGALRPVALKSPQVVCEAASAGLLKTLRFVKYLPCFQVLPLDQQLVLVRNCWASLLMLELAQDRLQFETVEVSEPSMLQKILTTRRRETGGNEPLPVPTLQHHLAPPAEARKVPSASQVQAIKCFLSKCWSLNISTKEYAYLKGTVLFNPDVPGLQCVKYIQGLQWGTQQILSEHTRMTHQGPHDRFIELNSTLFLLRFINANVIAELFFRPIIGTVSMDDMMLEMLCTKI
hcDAF12 agonist: activates DAF-12 receptor from parasite H. contortus; HEK293 hcDAF-12 lit1-tk-luc reporter, luminescence; 0% DMSO, 100% Δ7-dafachronic acid; activation, % at 6.8 µM; 1.4% of 370,000 active; AID 652067;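 active means activation above the mean of all tested compounds plus 3 SD, cut at about 5.5% in these data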;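 further: 100% = response to 3 µM Δ7-dafachronic acid high control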
ssDAF12 agonist: activates DAF-12 receptor from parasite S. stercoralis; HEK293 ssDAF-12/GRIP1 lit1-tk-luc reporter, luminescence; % of 3 µM dafachronic acid response; activation, % at 6.8 µM; 1% of 370,000 active; AID 652126;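 active means activation above the mean over all tested compounds plus 3 SD, cut at about 0.9% in these data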;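 further: 0% = DMSO-only wells and 100% = 3 µM delta7-dafachronic acid wells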
DAX1 inh-2: DAX1 (NR0B1) inhibition, primary screen; 1.1% of 370,000 active; HEK293T StAR-luciferase reporter, SF-1/DAX-1 repression relief; inhibition, % at 6.8 µM;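 active means inhibition above the mean over all tested compounds plus 3 SD, cut at about 3.6% in these data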;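 further: 0% = DAX-1 cells with DMSO and 100% = cells lacking DAX-1 with DMSO; higher inhibition means more luminescence from relief of DAX-1 repression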
GAA850 FXN act: increases GAA850 frataxin promoter reporter activity | HEK293 lucGAA850 FXN promoter luciferase reporter, 24 h; percent of 10 µM SAHA response | 0.56% of 360,000 active | activation, % at 6 µM | AID 540364;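 active means activation above the average of all compounds screened plus 3 SD, cutoff fixed separately per campaign, cut at about 7.5% in these data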;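 further: 0% = DMSO wells and 100% = 10 µM SAHA wells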
hgDAF12 agonist: hgDAF-12 agonism, primary luciferase screen; HEK293 GAL4-hgDAF12 UAS-luciferase reporter, agonist luminescence; normalized to butyrate control; activation, % at 6.8 µM; 1.8% of 370,000 active;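 active means activation above a cutoff set at the mean of all screened compounds plus 3 SD, cut at about 10% in these data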;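 further: 0% = DMSO wells and 100% = sodium butyrate wells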
The depositor's hits bear a star; nt = not tested or not shown.

SMILES	DAX1 inh-1	hcDAF12 agonist	ssDAF12 agonist	DAX1 inh-2	GAA850 FXN act	hgDAF12 agonist
Cn1c(-c2ccccc2[N+](=O)[O-])[n+](C)c2ccccc21	5.0*	0	0	-1	-1	-2
Cc1n[nH]c(C)c1S(=O)(=O)N1CCCC(C(=O)N2CCc3ccccc32)C1 (stereo not drawn)	-1	2	1.9*	0	-2	0
O=C1CCCC1C(=O)Nc1ccc2ccccc2c1 (stereo not drawn)	0	-2	-1	1	-3	3
Cc1cc(C(=O)Nc2ccccn2)no1	1	3	0	1	4	8
COc1cccc(OCc2cc(C(=O)N3CCN(C4CCCC4)CC3)no2)c1	-1	-1	-1	0	1	-1
Cc1cc(=O)nc2c3ccccc3n(CC(=O)NCCCN3CCCC3=O)n12	1	6.0*	0	1	1	3
Cc1c(N2C(=O)c3ccc4c5c(ccc(c35)C2=O)CC4)c(=O)n(-c2ccccc2)n1C	0	nt	nt	nt	-1	nt
C=CCn1c(O)c(C2=c3ccccc3=NC2=O)sc1=Nc1ccc(O)cc1	2	4	0	0	1	2
COC(=O)CSc1nnc(-c2ccc(NS(=O)(=O)c3ccc(Cl)s3)cc2)o1	nt	0	-2	0	nt	4
CC(C)(C)c1ccc(S(=O)(=O)N2CCCC(C(=O)NCc3cccs3)C2)cc1 (stereo not drawn)	nt	-1	-2	-1	nt	3
COc1cc(/C=C/C(=O)OCC(=O)Nc2cccc(F)c2)ccc1O	0	0	-1	1	-1	-2
COc1ccc(C2=C(c3ccccc3)OC(OC)c3cc(F)ccc32)cn1 (stereo not drawn)	nt	-3	-1	-1	nt	0
CC(=O)Nc1ccc(NC(=O)c2cc(-c3ccc(F)cc3C)n[nH]2)cc1	nt	2	-1	4.1*	2	13*
Cn1c(=O)n(CCOc2ccc([N+](=O)[O-])cc2)c2ccccc21	1	0	-1	0	2	5
COc1ccc(OC)c(S(=O)(=O)NCC2CCN(C(=O)C(=O)c3cc4ccccc4o3)CC2)c1	nt	-2	-1	-1	nt	-2
CC(=O)c1ccc(N2CCN(S(=O)(=O)c3cc4[nH]c(=O)c(=O)[nH]c4cc3C)CC2)cc1	0	-2	-1	1	2	11*
CCCCNC(=O)NS(=O)(=O)c1ccc(NC(=O)CSc2nnc(-c3cccs3)n2-c2ccc(OC)cc2)cc1	nt	-3	-1	-1	nt	1
COc1ccccc1CNC(=O)CSc1ccc(C)cc1	-1	-3	-1	0	3	-2
CC(Sc1nncn1C)C(=O)Nc1ccc2ccccc2c1 (stereo not drawn)	4.6*	1	-1	3	0	1
CC(C)(C)C(=O)N1CCN(c2ccc(NC(=O)c3ccc([N+](=O)[O-])o3)cc2)CC1	-3	-2	-1	-1	5	-3
CCOc1ccc(NC(=O)Nc2ccccc2SC)cc1	4.5*	4	-1	2	5	11*
COc1ccc(OC)c(NC(=O)c2[nH]c(C)c(C(C)=O)c2C)c1	1	5.8*	-1	1	2	2
O=C(c1ccncc1)N1CCC(Oc2cccnc2)CC1	nt	-2	-1	1	nt	-2
Cc1cc2nc(-c3ccccc3)c(Cc3cccc(F)c3)n2c(C)c1Br	nt	4	0	3	nt	3
COc1ccc(-n2c(SCC(=O)Nc3cc(C)c(NC(=O)c4ccccc4)cc3OC)nnc2-c2ccccc2F)cc1	nt	-1	0	-3	nt	-4
SMILES	DAX1 inh-1	hcDAF12 agonist	ssDAF12 agonist	DAX1 inh-2	GAA850 FXN act	hgDAF12 agonist
O=C(N/N=C/c1cc([N+](=O)[O-])ccc1Cl)c1cnccn1	5.1*	0	-1	0	1	1
S=C(NN=Cc1ccccn1)N(Cc1ccccn1)Cc1ccccn1	-4	3	1.0*	1	6	5
CCCC[C@H]1C2CC(OC(=O)Nc3cccc(Cl)c3)C(C2)[C@H]2CCCCN21 (stereo partly drawn)	nt	0	-2	0	nt	2
COC(=O)C1CN(Cc2ccc(F)cc2)CCS(=O)(=O)N1Cc1cn(Cc2ccc(F)cc2)nn1 (stereo not drawn)	nt	-2	-1	-1	nt	-2
COc1ccc(C(=O)NNC(=O)CSc2nc(C(C)C)nc3ccccc23)cc1	1	-2	-1	0	-1	-2
COc1ccc2sc(NC(C)=O)nc2c1	2	2	0	3	7	11*
Nc1nc(-c2c[nH]c3ccccc23)cs1	0	1	1.8*	0	-1	2
Cc1ccc(CNC(=O)Nc2cccc(C)c2)cc1	-1	4	-1	0	4	13*
c1ccc(-c2nc3c4ccccc4ccn3c2CN2CCCCC2)cc1	1	3	0	0	5	4
Clc1ccc([C@H]2OC[C@@]3(CNCCc4c[nH]c5ccccc45)CS[C@H](c4ccc(Cl)cc4)N23)cc1	nt	-1	-1	0	nt	1
NC(=O)CSc1nnc(-c2ccc(O)cc2)n1Cc1ccco1	9.2*	0	-1	0	1	0
Cc1nn(-c2ccccc2)c(N)c1C(O)(CSc1nccn1C)C(F)(F)F (stereo not drawn)	0	-2	0.9*	0	0	1
Cc1ccc(NC(=O)c2ccc3nc[nH]c3c2)c(O)c1	2	6.2*	0	3	4	11*
Clc1cccc(N/N=C/c2ccc(N3CCOCC3)cc2)c1	1	2	-1	1	-3	2
O[C@H]1C[C@H](c2ccccc2)N(CC2CCCCC2)C[C@@H]1n1cc(C2CC2)nn1	0	1	0	3.7*	0	5
CCOC(=O)c1cc(C)sc1/N=C/C1C(=O)CC(C)(C)CC1=O	0	-2	-1	0	0	3
CC(C)C[C@H]1COc2cc(N3CCSCC3)ccc2S(=O)(=O)N1C	nt	0	-1	-1	nt	-1
Cc1cc(NS(=O)(=O)c2ccc(NC(=O)Cc3ccc(Cl)c(F)c3)cc2)no1	nt	-3	-2	-1	nt	-1
Cc1ccc(CSc2nnc(SCC(=O)N/N=C/c3ccc(C(=O)O)cc3)s2)cc1	4.3*	0	-2	2	-6	2
COC1CCN(C(=O)c2cc(COc3ccc(-n4cncn4)cc3)on2)CC1	0	-1	-1	0	2	0
CCSc1nnc(NC(=O)c2ccccc2C)s1	4	2	-1	4.4*	4	13*
COc1ccc(C(=O)N2C(=S)NC(=O)/C2=C\c2ccc(C)cc2)cc1	1	2	-1	2	4	12*
Nc1cc(=O)[nH]c(SCCNS(=O)(=O)c2ccccc2)n1	-2	3	0.9*	0	1	3
